DAX1 inh-1: inhibits human nuclear receptor DAX1 | P51843 | HEK293 Gal4-DAX1 luciferase reporter, luminescence | AID 504766 | inhibition, % at 6.75 µM | 0.99% of 340,000 active;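 active = inhibition above the mean over all tested compounds plus 3 SD, cut at about 4.2% in these data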;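 note: 0% = DAX1-transfected cells with DMSO and 100% = empty-vector control cells with DMSO; inhibition shows as a rise in luminescence from relieved DAX1 repression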
Target sequence (P51843 207-470 limits assumed): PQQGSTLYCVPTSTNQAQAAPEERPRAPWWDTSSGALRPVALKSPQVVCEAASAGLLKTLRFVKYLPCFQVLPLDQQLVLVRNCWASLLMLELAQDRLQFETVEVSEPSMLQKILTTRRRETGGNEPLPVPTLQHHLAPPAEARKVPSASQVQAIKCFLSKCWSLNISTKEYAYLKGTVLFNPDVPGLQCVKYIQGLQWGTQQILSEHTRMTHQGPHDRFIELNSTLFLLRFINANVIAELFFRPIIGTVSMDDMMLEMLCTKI
ssDAF12 agonist: S. stercoralis DAF-12 activation, primary screen; HEK293 ssDAF-12/GRIP1 lit1-tk-luc reporter, luminescence; % of 3 µM dafachronic acid response; activation, % at 6.8 µM; 1% of 370,000 active; AID 652126;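 active = activation above the mean over all tested compounds plus 3 SD, cut at about 0.9% in these data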;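 note: 0% = DMSO-only wells and 100% = 3 µM delta7-dafachronic acid wells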
SMARCA2 activ: SMARCA2 function activation, primary screen; MG213 cells, MMTV-luciferase reporter, dexamethasone, overnight; activation, % at 9.1 µM; 1% of 370,000 active; AID 652017; in the data active = activation above about 7.8%;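 note: 0% = vehicle wells and 100% = reference activator wells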
DAX1 inh-2: inhibitors of DAX1 repression of SF-1 activated StAR promoter; 1.1% of 370,000 active; inhibition, % at 6.8 µM; AID 652010; HEK293T StAR-luciferase reporter, SF-1/DAX-1 repression relief;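 active = inhibition above the mean over all tested compounds plus 3 SD, cut at about 3.6% in these data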;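 note: 0% = DAX-1 cells with DMSO and 100% = cells lacking DAX-1 with DMSO; higher inhibition means more luminescence from relief of DAX-1 repression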
hgDAF-12 ag: agonists of H. glycines DAF-12 nuclear receptor; AID 687014; HEK293 GAL4-hgDAF12 UAS-luciferase reporter, agonist luminescence; normalized to butyrate control; activation, % at 6.8 µM; 1.8% of 370,000 active;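 active = activation above a cutoff set at the mean of all screened compounds plus 3 SD, cut at about 10% in these data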;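 note: 0% = DMSO wells and 100% = sodium butyrate wells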
hcDAF-12 act: activates DAF-12 receptor from parasite H. contortus. HEK293 hcDAF-12 lit1-tk-luc reporter, luminescence; 0% DMSO, 100% Δ7-dafachronic acid. activation, % at 6.8 µM. AID 652067. 1.4% of 370,000 active;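 active = activation above the mean of all tested compounds plus 3 SD, cut at about 5.5% in these data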;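 note: 100% = response to 3 µM Δ7-dafachronic acid high control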
* = called active by the depositor; . = not tested or not shown. In the library only some 4.8% were active in any assay of this set; here they are far more common.

SMILES	DAX1 inh-1	ssDAF12 agonist	SMARCA2 activ	DAX1 inh-2	hgDAF-12 ag	hcDAF-12 act
O=C(Nc1cccc(S(=O)(=O)N2CCCCC2)c1)c1cccs1	0	-1	-2	-2	-3	0
O=C(CSc1ccsc1[N+](=O)[O-])NCCc1ccccc1	0	-1	4	0	-1	1
CC(=O)c1ccc(-c2[nH]c3ccccc3c2CCN2C(=O)c3ccccc3C2=O)cc1	-3	0	0	-1	-4	0
Cc1cccc(OCC(=O)Nc2ccc(C(=O)Nc3ccccc3C(=O)O)cc2)c1	-1	0	-4	1	-5	0
Cc1ccc(C(=O)OCC(=O)NCC2COc3ccccc3O2)cc1 (stereo not given)	0	1	-2	1	0	0
COc1ccccc1/C=C/C(=O)NC(=S)Nc1ccccn1	2	1.4*	1	1	5	3
Cc1nn(C)c(=S)n1-c1ccc(Cl)cc1	4	-2	1	0	0	-1
COc1cc(C(C[N+](=O)[O-])c2c(C)[nH]c3ccccc23)cc(OC)c1OC (stereo not given)	0	0	-3	0	-1	2
CC(=O)c1c(C(C)=O)c(C)n(NC(=O)c2ccncc2)c1C	5.7*	-1	-1	-1	-1	0
O=C(O)CCCCn1c(SCc2ccccc2Cl)nc2ccsc2c1=O	4.7*	-1	-2	0	0	-1
CC(=O)NNC(=O)c1cc2c3ccccc3n(C)c2s1	1	-1	-4	0	-1	3
Cc1ccc(S(=O)(=O)N2CCN(C(=O)c3cc(C4CC4)nn3-c3ccccc3)CC2)cc1	0	-1	-3	1	-2	0
O=S(=O)(NCc1ccc2c(c1)OCO2)c1ccc(F)cc1	7.5*	-1	-1	1	-3	-2
N/C(=N\OC(=O)c1ccc(Cl)cc1)c1ccc(Cl)cc1	1	-1	3	0	0	-1
Cc1ccc(Cl)cc1N1CCN(C(=O)C2CCC(=O)N(C3CCCCCC3)C2)CC1 (stereo not given)	1	-1	0	-2	-2	1
CSc1ccccc1OCc1cc(C(=O)NC(C)Cc2cccc(C)n2)no1 (stereo not given)	-1	-2	5	-2	-2	-4
N#C/C(=C/c1ccc(N2CCCCC2)o1)c1cccc(F)c1	1	0	3	4.4*	-4	-1
CCOC(=O)c1sc(NC(=O)c2cc3ccccc3o2)nc1C	1	-1	3	3	4	1
CC(Oc1ccc(F)cc1)C(=O)/C=C\N(C)C (stereo not given)	0	-1	-3	0	-2	1
Cc1cc(C(N)=O)c2ccccc2n1	-1	-1	-2	-1	0	-2
Cc1ccccc1NS(=O)(=O)c1nnc(NC(=O)c2ccccc2C)s1	2	0	-1	1	0	6.2*
CCOC(=O)C1=c2s/c(=C\c3ccncc3)c(=O)n2C(N)=C(C(=O)OC)C1c1ccncc1 (stereo not given)	2	-2	3	0	-1	-2
Cc1cccc(C)c1N1CCN(CCn2c(=S)[nH]c3ccccc3c2=O)CC1	4.2*	-1	0	0	-1	-1
CCn1c(NC(=O)c2ccccc2)nc2ccccc21	.	2.3*	-2	-1	3	5
O=C(N/N=C/C=C\c1ccccc1[N+](=O)[O-])c1ccccn1	2	-1	2	-1	11*	1
SMILES	DAX1 inh-1	ssDAF12 agonist	SMARCA2 activ	DAX1 inh-2	hgDAF-12 ag	hcDAF-12 act
Cc1ccc(C(=O)NC(Cc2c[nH]c3ccccc23)C(=O)O)o1 (stereo not given)	1	0	0	1	0	6.1*
COc1cccc2c1C(=O)c1c(O)c3c(c(O)c1C2=O)C[C@@](O)(C(=O)CO)C[C@@H]3O[C@H]1C[C@H](N)[C@H](O)[C@H](C)O1	-3	2.2*	-12	-6	-7	5
C/C(=N\NC(=O)c1sccc1C)c1cccnc1	1	0	5	4.2*	9	4
Fc1ccc(CNCC2CCCO2)cc1 (stereo not given)	4.3*	-1	-2	0	-1	0
O=C(COc1ccc(C(=S)N2CCOCC2)cc1Cl)Nc1ccccc1Cl	1	-1	4	-1	-1	-1
Cc1noc(C)c1C(=O)Nc1ccc(N(C)C)cc1	1	-1	-2	0	-1	-2
N/C(=N\OC(=O)C1CCCCC1)c1ccccn1	0	0	5	2	12*	2
COc1ccc(C2Nc3ccccc3C(=O)N2c2ccccc2)cc1CN1CCOCC1 (stereo not given)	6.1*	-1	1	-1	0	1
COc1cc(/C=C/C(=O)OCC(=O)NCCc2ccc(S(N)(=O)=O)cc2)ccc1OCC#N	0	-1	-1	-1	0	1
O=C(Nc1ccccc1Cl)c1ccc(Cl)cc1Cl	1	-1	4	0	4	-1
Cc1cc(C(=O)Nc2cccc([N+](=O)[O-])c2C)cs1	0	0	0	0	-2	1
CC(C)(C)NC(=O)C(c1ccncc1)N(C(=O)c1csnn1)C1CC1 (stereo not given)	-1	-1	-1	0	-1	-2
NNC(=O)Cn1nnc(-c2ccc(C(F)(F)F)cc2)n1	.	0.9*	0	0	2	1
O=C(CSc1nnc(-c2ccc(O)cc2)o1)Nc1ccc2c(c1)OCCO2	0	-1	0	3.6*	8	2
Cc1nc(N2CCOCC2)nc(N2CCCCC2C)c1[N+](=O)[O-] (stereo not given)	5.5*	-1	0	0	-2	0
CCOc1ccc(/C=N/Nc2ccc(Cl)nn2)c(O)c1	1	0	0	0	4	1
Cc1ccc(C2Nc3ccccc3NC3=C2C(=O)CC(C)(C)C3)c(O)c1 (stereo not given)	0	-1	-1	0	-1	0
CCOC(=O)c1ccc(NC(=S)NNC(=O)c2cc(-c3cccnc3)nc3ccccc23)cc1	-1	-1	0	-1	0	-1
COC(=O)c1cccc(C(=O)N2CCCC(C(=O)c3cccc(OC(C)C)c3)C2)c1 (stereo not given)	0	0	0	-1	0	5.8*
